Source: PubChem BioAssay AID1159580 (chemical genetic matrix, 2015)
Several values for one entry are separate records, joined by “and”; a condition that tells them apart may be missing. Identical values can stand only once. Screen size: about 5,500 compounds; about 2,000 (36%) were called active. Inconclusive results (about 18%) are left out. Cut-off read from the data, not from the text of the source: active = normalized growth mostly below about 0.91 (no sharp cut-off); inconclusive = no clear call, values can overlap the other calls; inactive = mostly above about 0.92. The list shows a part of the results.

Test: chemical genetic growth profiling, strain panel (AID 1159580);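 note: tested at 20 µM; growth read once vehicle control cultures reached saturation at 30 °C; 1 = growth at the plate median or of vehicle wells; lower values mean less growth of the strain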
Details: S. cerevisiae deletion strains, growth OD
[1] = locus YAR019C, strain CDC15, hits give low values
[2] = locus YBL105C, strain PKC1, hits give low values
[3] = locus YBR135W, strain CKS1, hits give low values
[4] = locus YBR136W, strain MEC1, hits give low values
[5] = locus YBR160W, strain CDC28, hits give low values
[6] = locus YDL017W, strain CDC7, hits give low values
[7] = locus YDL028C, strain MPS1, hits give low values
[8] = locus YDL101C, strain DUN1, hits give low values
[9] = locus YDL108W, strain KIN28, hits give low values
[10] = locus YDL132W, strain cdc53, hits give low values
[11] = locus YDL214C, strain PRR2, hits give low values
[12] = locus YDR052C, strain DBF4, hits give low values
[13] = locus YDR054C, strain cdc34, hits give low values
[14] = locus YDR226W, strain ADK1, hits give low values
[15] = locus YDR477W, strain SNF1, hits give low values
[16] = locus YER123W, strain YCK3, hits give low values
[17] = locus YER133W, strain GLC7, hits give low values
[18] = locus YFL009W, strain cdc4, hits give low values
[19] = locus YFL029C, strain CAK1, hits give low values
[20] = locus YFR003C, strain YPI1, hits give low values
[21] = locus YFR019W, strain FAB1, hits give low values
[22] = locus YFR028C, strain CDC14, hits give low values
[23] = locus YGR040W, strain KSS1, hits give low values
[24] = locus YGR052W, strain FMP48, hits give low values
[25] = locus YGR092W, strain DBF2, hits give low values
[26] = locus YHR030C, strain SLT2, hits give low values
[27] = locus YHR079C, strain IRE1, hits give low values
[28] = locus YHR082C, strain KSP1, hits give low values
[29] = locus YHR205W, strain SCH9, hits give low values
[30] = locus YIL147C, strain SLN1, hits give low values
[31] = locus YJL095W, strain BCK1, hits give low values
[32] = locus YJL128C, strain PBS2, hits give low values
[33] = locus YJL157C, strain FAR1, hits give low values
[34] = locus YJR016C, strain ILV3, hits give low values
[35] = locus YJR066W, strain TOR1 (second series), hits give low values
[36] = locus YJR066W, strain TOR1, hits give low values
[37] = locus YKL048C, strain ELM1, hits give low values
[38] = locus YKL067W, strain YNK1, hits give low values
[39] = locus YKL101W, strain HSL1, hits give low values
[40] = locus YKL193C, strain SDS22, hits give low values
[41] = locus YKL203C, strain TOR2, hits give low values
[42] = locus YLR113W, strain HOG1, hits give low values
[43] = locus YLR133W, strain CKI1, hits give low values
[44] = locus YLR403W, strain SFP1, hits give low values
[45] = locus YML070W, strain DAK1, hits give low values
[46] = locus YMR001C, strain CDC5, hits give low values
[47] = locus YMR205C, strain PFK2 (second series), hits give low values
[48] = locus YMR277W, strain FCP1, hits give low values
[49] = locus YNL006W, strain LST8, hits give low values
[50] = locus YNL020C, strain ARK1, hits give low values
[51] = locus YNL161W, strain CBK1, hits give low values
[52] = locus YNL183C, strain NPR1, hits give low values
[53] = locus YNL207W, strain RIO2, hits give low values
[54] = locus YNL222W, strain SSU72, hits give low values
[55] = locus YNL307C, strain MCK1 (second series), hits give low values
[56] = locus YOL078W, strain AVO1, hits give low values
[57] = locus YOL136C, strain PFK27, hits give low values
[58] = locus YOR061W, strain CKA2, hits give low values
[59] = locus YOR119C, strain RIO1, hits give low values
[60] = locus YOR231W, strain MKK1, hits give low values
[61] = locus YOR329C, strain SCD5, hits give low values
[62] = locus YPL031C, strain PHO85, hits give low values
[63] = locus YPL153C, strain RAD53, hits give low values
[64] = locus YPL204W, strain HRR25, hits give low values
[65] = locus YPL209C, strain IPL1, hits give low values
[66] = locus YPL256C, strain CLN2, hits give low values
[67] = locus YPR025C, strain CCL1, hits give low values
[68] = locus YPR106W, strain ISR1, hits give low values
[69] = locus YPR111W, strain DBF20, hits give low values
[70] = strain NNK1, hits give low values
[71] = strain TSCII, hits give low values
[72] = locus YAL013W, strain DEP1, hits give low values
[73] = locus YBR229C, strain ROT2, hits give low values
[74] = locus YDR150W, strain NUM1, hits give low values
[75] = locus YEL061C, strain CIN8, hits give low values
[76] = locus YGR078C, strain PAC10, hits give low values
[77] = locus YHR087W, strain rtc3, hits give low values
[78] = locus YJL187C, strain SWE1, hits give low values
[79] = locus YJR043C, strain POL32, hits give low values
[80] = locus YJR075W, strain HOC1, hits give low values
[81] = locus YLR039C, strain RIC1, hits give low values
[82] = locus YLR058C, strain SHM2 (second series), hits give low values
[83] = locus YLR085C, strain ARP6, hits give low values
[84] = locus YLR262C, strain YPT6, hits give low values
[85] = locus YML094W, strain GIM5, hits give low values
[86] = locus YMR219W, strain ESC1, hits give low values
[87] = locus YMR263W, strain SAP30, hits give low values
[88] = locus YNL153C, strain GIM3, hits give low values
[89] = locus YNL298W, strain CLA4 (second series), hits give low values
[90] = locus YNL322C, strain KRE1, hits give low values
[91] = locus YNR030W, strain Alg12, hits give low values
[92] = locus YPL055C, strain LGE1, hits give low values
[93] = locus YPL241C, strain CIN2, hits give low values
[94] = locus YPR135W, strain CTF4, hits give low values

Measured: normalized growth

CC1(C)OC(=O)C(=Cc2cccn2-c2ccc(OC(F)(F)F)cc2)C(=O)O1
active: [26] 0.673 | [42] 0.768 | [66] 0.782
inactive: [1] 0.966 | [2] 0.995 | [3] 0.996 | [4] 0.987 | [5] 0.985 | [6] 0.999 | [7] 0.972 | [8] 0.979 | [9] 0.989 | [10] 0.99 | [11] 0.899 | [12] 0.989 | [13] 0.972 | [14] 0.963 | [15] 0.898 | [16] 0.884 | [17] 0.944 | [18] 0.96 | [19] 0.967 | [20] 0.993 | [21] 0.942 | [22] 0.964 | [23] 0.91 | [24] 0.921 | [25] 0.881 | [27] 0.875 | [28] 0.861 | [29] 0.801 | [30] 0.976 | [31] 0.832 | [32] 0.918 | [33] 0.948 | [34] 0.979 | [35] 0.987 | [36] 0.829 | [37] 0.931 | [38] 0.915 | [39] 0.89 | [40] 0.973 | [41] 0.989 | [43] 0.923 | [44] 0.92 | [45] 0.909 | [46] 0.97 | [47] 0.93 | [48] 0.954 | [49] 0.975 | [50] 0.922 | [51] 0.982 | [52] 0.894 | [53] 0.986 | [54] 0.98 | [55] 0.887 | [56] 0.973 | [57] 0.908 | [58] 0.916 | [59] 0.936 | [60] 0.827 | [61] 0.986 | [62] 0.914 | [63] 0.916 | [64] 0.923 | [65] 0.991 | [67] 1 | [68] 0.967 | [69] 0.939 | [70] 0.976 | [71] 0.968

N#C/C(=C\c1ccc(Oc2ccccc2)nc1)S(=O)(=O)c1ccccc1
inactive: [72] 0.996 | [73] 1 | locus YCL061C, strain MRC1, hits give low values 0.976 | [8] 1 | [74] 0.984 | [75] 1.01 | [76] 1 | [26] 0.978 | [77] 1 | [78] 0.993 | [79] 0.981 | [80] 0.99 | locus YKL190W, strain CNB1, hits give low values 1 | [81] 0.95 | [82] 1.01 | [83] 0.998 | [84] 1.02 | [85] 1.02 | [86] 1 | [87] 0.956 | locus YMR307W, strain GAS1, hits give low values 0.884 | [88] 0.993 | [89] 0.939 | [90] 1 | [91] 0.997 | locus YOL006C, strain TOP1, hits give low values 0.922 | [92] 0.988 | [93] 0.996 | [94] 0.955

CC1(C)OC(=O)C(=Cc2cccn2-c2ccc(C(F)(F)F)cc2)C(=O)O1
active: [26] 0.686 | [42] 0.711 | [66] 0.777
inactive: [1] 1.01 | [2] 1.03 | [3] 1.04 | [4] 1.03 | [5] 1.02 | [6] 1.04 | [7] 1.01 | [8] 1 | [9] 1.02 | [10] 1.03 | [11] 0.913 | [12] 1.01 | [13] 1.02 | [14] 1.03 | [15] 0.908 | [16] 0.896 | [17] 0.963 | [18] 1.02 | [19] 0.998 | [20] 1.03 | [21] 0.941 | [22] 0.999 | [23] 0.921 | [24] 0.954 | [25] 0.921 | [27] 0.86 | [28] 0.901 | [29] 0.775 | [30] 1.02 | [31] 0.844 | [32] 0.931 | [33] 0.946 | [34] 1.01 | [35] 0.958 | [36] 0.844 | [37] 0.88 | [38] 0.912 | [39] 0.885 | [40] 1.02 | [41] 1.01 | [43] 0.916 | [44] 0.898 | [45] 0.912 | [46] 1 | [47] 0.93 | [48] 1 | [49] 1 | [50] 0.914 | [51] 1.03 | [52] 0.917 | [53] 1.03 | [54] 1.02 | [55] 0.859 | [56] 1.01 | [57] 0.884 | [58] 0.818 | [59] 0.944 | [60] 0.83 | [61] 1.03 | [62] 0.917 | [63] 0.901 | [64] 0.905 | [65] 1.03 | [67] 1.03 | [68] 0.99 | [69] 0.964 | [70] 0.988 | [71] 0.991

N#C/C(=C\c1cccn1-c1ccc(OC(F)(F)F)cc1)S(=O)(=O)c1ccccc1
inactive: [72] 1.05 | [73] 1 | [8] 0.982 | [74] 1.03 | [75] 1.02 | [76] 1.02 | [26] 1.04 | [77] 1.02 | [78] 1.01 | [79] 0.986 | [80] 0.988 | [81] 1 | [82] 0.995 | [84] 0.976 | [85] 1.07 | [86] 1.01 | [87] 1 | [88] 1.03 | [89] 1.03 | [90] 1 | [91] 1.05 | [92] 1.14 | [93] 1.09
active: [83] 1.23 [resistant] | [94] 1.38 [resistant]

CC1CNCCN1S(=O)(=O)c1cccc2cnccc12 (configuration not stated)
inactive: [72] 1.01 and 1 | locus YAL040C, strain CLN3, hits give low values 1.09 and 0.997 | locus YCL061C, strain MRC1 (second series), hits give low values 0.998 and 1.01 | [74] 1 | locus YDR363W, strain ESC2, hits give low values 0.993 and 1.01 | locus YER002W, strain NOP16, hits give low values 0.988 and 1.01 | [76] 1.01 | [87] 1 | [88] 0.991 | locus YNL175C, strain NOP13, hits give low values 0.996 and 0.999 | locus YNL197C, strain WHI3, hits give low values 1.01 | locus YNL224C, strain SQS1, hits give low values 1.02 | [90] 0.999 | locus YOR083W, strain WHI5 (second series), hits give low values 1 and 1.03 | [92] 1.01 | [93] 0.996
